Compounds with a hit are over-represented: about 7.3% of the library has one in this group of screens.
SNCA expr inh – inhibitors of alpha-synuclein (SNCA) gene expression; HEK-293 SNCA-luciferase knock-in, luminescence, 24 h; Potency, µM (series often up to 57.2 µM), for the others: top-dose activity change, negative = inhibition, usual class: inhibitors; actives 0.17% (n = 140,000); AID 1671194;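 also: potency is read from the fitted curve at half-maximal effect; plate controls were DMSO cells for no effect and cell-free wells for full effect; nearly all actives have a fitted effect of over 45% in size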
IP6K1 inhibitor – blocks human inositol hexakisphosphate kinase 1. Q92551. IP6K1 kinase, ADP-Glo luminescence, 2 h; stronger effect = lower value. activity change, % (series mostly up to about 58 µM). actives 0.81% (n = 140,000). AID 1645851; in the data active = activity change below about -25%
Target sequence (Q92551 whole entry, looked up): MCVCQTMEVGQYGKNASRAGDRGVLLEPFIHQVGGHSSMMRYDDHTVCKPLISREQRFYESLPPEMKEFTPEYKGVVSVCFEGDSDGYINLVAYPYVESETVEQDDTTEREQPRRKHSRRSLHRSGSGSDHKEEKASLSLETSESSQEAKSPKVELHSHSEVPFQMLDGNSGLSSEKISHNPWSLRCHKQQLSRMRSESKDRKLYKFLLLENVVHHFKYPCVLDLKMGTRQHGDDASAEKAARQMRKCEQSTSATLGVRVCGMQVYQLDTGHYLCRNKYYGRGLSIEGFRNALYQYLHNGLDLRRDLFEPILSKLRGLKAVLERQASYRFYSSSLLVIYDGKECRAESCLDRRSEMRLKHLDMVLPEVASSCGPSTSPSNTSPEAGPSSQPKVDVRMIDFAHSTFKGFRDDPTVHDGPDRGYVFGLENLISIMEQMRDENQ
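ADP-Glo luminescence measures ADP made by human IP6K1 during a 2 h RT reaction with ATP/IP6 (mix at 1.3 mM/130 uM); top library doses 57.5 and 19.1 uM final.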
NIH3T3 tox – cytotoxic compounds in NIH 3T3 cells | NIH 3T3 viability, CellTiter-Glo ATP luminescence, 48-72 h | Potency, µM (highest dose often 96.7 µM), without a hit: at the top dose activity change, negative = cytotoxicity, actives largely listed as inhibitors | AID 1345082 | actives 4.3% (n = 94,000); also: potency is read from the fitted curve at half-maximal effect; nearly all actives have a fitted effect of over 55% in size
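Mouse fibroblast NIH 3T3 cells, 400 per well, received compound via pintool and were incubated for 48 or 72 hr prior to CellTiter-Glo ATP luminescence measurement.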
FLuc inh – Photinus pyralis luciferase inhibition | purified P. pyralis luciferase, luminescence, biochemical | Potency, µM (doses to about 115 µM), actives largely listed as inhibitors | actives 2.5% (n = 76,000); also: potency is read from the fitted curve at half-maximal effect; nearly all actives have a fitted effect of over 65% in size
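FLuc 10nM, D-luciferin 10uM, ATP 10uM, Mg acetate 10mM, Tris acetate pH 7.5, Tween/BSA; cpd qHTS; enzyme added last; CCD luminescence.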
HEK293 viab – reduces viability of HEK-293 SNCA reporter cells; HEK-293-SNCA-luc viability, GF-AFC fluorescence, 24 h; Potency, µM (top dose mostly 57.1 µM), inactives show at the top dose activity change, negative = cytotoxicity, hits mostly cytotoxic; actives 0.12% (n = 150,000); AID 1671193;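 also: potency is read from the fitted curve at half-maximal effect; 0% = DMSO-treated cells and -100% = medium-only wells without cells; nearly all actives have a fitted effect of over 30% in size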
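HEK-293-SNCA-luc cells (1500/well) plated 24 h, then exposed 24 h to a dilution series; GF-AFC added 30 min at 37C, fluorescence 405/540 nm; normalised to medium-only and DMSO wells, Hill fit.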
HEK293 tox – HEK 293 cell cytotoxicity. Potency, µM (top dose mostly 115 µM), without a hit: at the highest dose activity change, negative = cytotoxicity, most hits filed as inhibitors. HEK 293 viability, ATP luminescence (CellTiter-Glo), 48-72 h. actives 6.6% (n = 94,000); also: potency is read from the fitted curve at half-maximal effect; nearly all actives have a fitted effect of over 60% in size
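HEK 293 cells seeded at 250 cells/well were exposed to compound for 48 or 72 hr at 37 degree Celsius. Viability taken as ATP content by CellTiter-Glo luminescence.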
Numbers without * were called inactive; i = inactive; ? = inconclusive; / = not tested or not shown; [ ] = another dose, or the depositor's remark. Unless noted, calls follow the shape of the dose curve; as a rule, active = well fitted curve in the direction sought with a large enough effect; inconclusive = small, poorly fitted or top-dose-only effect, or another doubt; inactive = no such curve, though single readings can be large; an effect the other way counts as inactive or inconclusive. Unless noted, % is scaled to controls: 0 for no effect and ±100 for the full control effect.

SMILES	SNCA expr inh	IP6K1 inhibitor	NIH3T3 tox	FLuc inh	HEK293 viab	HEK293 tox
Fc1ccc(CN2CCOC[C@H]2c2ncc(-c3ccc(F)cc3)[nH]2)cc1	-22%[87.6 µM]	10	?	i	-10%[87.6 µM]	?
COc1cc2cc(CN3CCC(N(C)C)C3)c(-c3cccc(Cl)c3)nc2cc1OC (centres undefined)	4%	4	?	?	?	?
Cc1ccc(NC2=N[C@H]3[C@@H](O)[C@H](O)C[C@H](C(=O)N(C)Cc4ccccc4)[C@H]3S2)cc1	2%[87.6 µM]	-8	-1%[174 µM]	32µM*	4%[87.6 µM]	3%[172 µM]
COCCOC1CCN(C(=O)c2sc(C)nc2C)CC1	139%	10	3%	35µM*	-8%[12.5 µM]	0%
Cc1nc(Nc2n[nH]c3c2CN(C(=O)N[C@H](CN(C)C)c2ccccc2)C3(C)C)c2sccc2n1	0.015µM*	28	/	/	?	/
O=C(Cc1ccc(F)cc1)N1CCc2nc(-c3ccc(Cl)cc3)nc(-c3ccccc3)c2C1	-5%	-6	?	i	-25%	35µM*
Cn1cc(CC(=O)N2CCCc3ncc(C(=O)NCC4CCCO4)cc32)c2ccccc21 (centres undefined)	-9%[87.6 µM]	11	?	i	?	?
COc1ccccc1-n1c(=O)c(C(=O)NCc2cccc(F)c2)nc2cccnc21	11%	14	-1%	/	5%	i
O=C(c1ccccn1)N1CCCC2(COc3ccccc3[S+](=O)([O-])N2)C1 (centres undefined)	-12%	17	-4%	/	-3%	i
COc1ccccc1-c1ccc(C(=O)N2CCC(N[S+](C)(=O)[O-])CC2)cc1	-26%	-1	-27%	/	4%[12.5 µM]	-20%
CNC(=O)c1cc(-c2cccc(NC(C)=O)c2)cc2c1OCCN2Cc1cccnc1	79%[87.6 µM]	5	45µM*	i	-8%[87.6 µM]	-10%[172 µM]
O=C(NCc1ccc(Cl)cc1)c1c[nH]c2ncccc12	37%[87.6 µM]	-7	?	28µM*	0%[87.6 µM]	?
O=C1COc2ccc(-c3cccc(O)c3)nc2CN1CCOc1ccccc1	-26%[87.6 µM]	-14	?	i	-5%[87.6 µM]	100µM*
Cc1oc2c(c1C(=O)N1CCN(c3ccccc3)CC1)CN(Cc1ccccc1)CC2	29%	22	?	i	16%	?
CN(C)c1ccc(-c2ccnc(N[C@H]3CO[C@H]4[C@@H]3OC[C@H]4OC(=O)Nc3cccc(C#N)c3)n2)cc1	-4%	-1	?	i	-22%	14µM*
C#CCNC(=O)c1nc(-c2ccc(Cl)cc2)c2ccccn12	116%[87.6 µM]	11	?	45µM*	-3%[87.6 µM]	?
COc1ncccc1Nc1cnc2ccc(N(C)Cc3ccc(F)cc3)nn12	?	-12	?	i	9%[87.6 µM]	45µM*
O=C(Nc1ncc(-c2cccc(F)c2)c2c1OCC2)c1ccc(Cl)cc1	-5%[87.6 µM]	-17	?	i	-2%[87.6 µM]	100µM*
COc1ccc(-c2nccn3cc(C(=O)NCc4cccnc4)nc23)cc1	37%	19	?	i	-22%	-29%
COc1cccc(C(=O)Nc2ccc(-c3ccc(OC)nn3)cc2)c1	/	-5	?	/	/	?
O=C(c1cccc(F)c1)N1CCC(Oc2ccccc2-c2nc(-c3ccncc3)no2)C1 (centres undefined)	17%	16	-14%	i	8%	-16%
COc1ccc(NC(=O)CCS(=O)(=O)c2nc(-c3cccs3)cc(C(F)(F)F)n2)cc1	35µM*	1	/	/	?	/
CCCCOc1ccc(C(=O)N2CCC(Cc3nc(-c4ccccc4)no3)CC2)cc1	-27%	9	?	i	1%	?
Cn1cnc2cc(-c3ccc(N4CCOCC4)cc3)cc(C(=O)NCc3cccnc3)c21	13%[87.6 µM]	-1	89µM*	i	-8%[87.6 µM]	1%[172 µM]
O=C(c1ccccc1C(F)(F)F)N1CCC(n2cnnc2C2CC2)CC1	-3%	-5	i	i	10%	-1%
SMILES	SNCA expr inh	IP6K1 inhibitor	NIH3T3 tox	FLuc inh	HEK293 viab	HEK293 tox
COc1ccc(-c2c(C(=O)Nc3cccc(Cl)c3)nc3sccn23)cc1	-6%[87.6 µM]	12	?	/	-8%[87.6 µM]	63µM*
COCCN1C(=O)CCC2(C(=O)NCCN(C)C3CCCCC3)CCCC=C12 (centres undefined)	102%	0	-30%	?	?	?
O=C(c1ccc(-c2cccs2)cc1)N1CCC(C(=O)N2CCC(c3ccccc3)CC2)CC1	/	0	?	/	/	?
Cn1c2c(c3cc(F)ccc31)CN(C(=O)Nc1cccc(F)c1)CC2	58%	-4	22µM*	?	-12%	45µM*
Cc1cc(=O)n(CC(=O)Nc2ccc(C)c(Cl)c2)c(N2CCC(C)CC2)n1	?	9	?	i	-11%	32µM*
COc1ccc(Nc2ccnc(N3CCN(C(=O)c4ccc(C(F)(F)F)cc4)CC3)n2)cc1	3%	6	?	/	-16%	35µM*
COCC1CN(C)CC12CCN(C(=O)CCc1cccc(OC)c1)CC2 (centres undefined)	4%	2	-15%	i	7%	-22%
O=C(Nc1cccc(C(F)(F)F)c1)c1cnc2c(c1)N(C(=O)Cc1cccc(C(F)(F)F)c1)CCC2	?	3	?	i	?	25µM*
OCCC1CN(c2ccc(-c3nc(CCCc4ccccc4)no3)cn2)CCO1 (centres undefined)	26%	24	?	i	-15%	50µM*
O=C(C1CCc2nnc(C3CCN([S+](=O)([O-])c4ccccc4Cl)CC3)n21)N1CCOCC1 (centres undefined)	29%	-8	-26%	/	21%	-24%
CCOC(=O)c1ccc(NC(=O)CSc2ncc(S(=O)(=O)c3ccc(C)c(Cl)c3)c(=O)[nH]2)cc1	-2%	-49*	/	/	-15%	/

High-throughput results deposited in PubChem by National Center for Advancing Translational Sciences (NCATS).
